Among the test systems are NCI-H23 lung; NCI-H226 lung; NCI-H322M lung; HOP-62 NSCLC; NCI-H460 lung; HOP-92 NSCLC; NCI-H522 lung; A549/ATCC NSCLC; 786-0 renal; DU-145 prostate; K-562 leukemia; MALME-3M melanoma; MDA-MB-231 breast; RXF 393 renal; SF-268 CNS; SF-295 CNS; SF-539 CNS; UACC-257 melanoma; M14 melanoma.
What all share (test): NCI-60 one-dose screen, 48 h (100 = growth as untreated, 0 = no growth, -100 = all killed)
Conditions in all cases: 10 µM unless noted

This is part of a sample that, as a whole, favours compounds with a hit. Of some 83,000 tested, about 20% had one in any assay.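 Single-concentration screen, 48 h exposure, 96-well plates. Endpoint: percent growth. Below 10 = active.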 A number with no mark means an inactive call. Active and inactive are the calls of the source.

Take `O=S(=O)(NCCNc1cc(-c2c(-c3cccc(O)c3)nc3sccn23)ccn1)c1ccc(Br)cc1`: the growth in the test with NCI-H23 lung is 76.2%; with NCI-H226 lung, 62.3%; in the test on NCI-H322M lung, 81.1%; in the test with HOP-62 NSCLC it was 102%; in the test with NCI-H460 lung it was 54.1%; in the test on HOP-92 NSCLC, 74.9%. The growth with NCI-H522 lung was 66.1%; with A549/ATCC NSCLC, 50.1%; in the test with 786-0 renal it was 52.7%; with DU-145 prostate, 57.9%; in the test with K-562 leukemia, 34.5%; in the test on MALME-3M melanoma, 78.8%. For the same compound, the growth with MDA-MB-231 breast is 72.8%; with RXF 393 renal, 60%; in the test on SF-268 CNS, 41.3%; in the test with SF-295 CNS, 69%; in the test with SF-539 CNS, 75.2%; with UACC-257 melanoma, 89.1%. For the same compound, the growth with M14 melanoma is 60.8%.

As for `COc1ccc(/C=N/NC(=O)Cn2c(-c3ccc(S(C)(=O)=O)cc3)nc3cc(Cl)ccc32)cc1`, the growth with NCI-H23 lung is 29.9%; with NCI-H226 lung, 57.1%; with NCI-H322M lung, 51.4%; in the test on HOP-62 NSCLC, 30.5%; with NCI-H460 lung, 7.74% (active); in the test with HOP-92 NSCLC it was 49.3%. Also, the growth in the test with NCI-H522 lung was 2.78% (active); in the test on A549/ATCC NSCLC, 17.4%; in the test with 786-0 renal, 39.2%; in the test on DU-145 prostate it was 14.2%; in the test with K-562 leukemia, 6.93% (active); with MALME-3M melanoma it was 65.8%. For the same compound, the growth with MDA-MB-231 breast was 12.9%; with RXF 393 renal, 14.9%; with SF-268 CNS, 45.2%; in the test on SF-295 CNS it was 13.4%; in the test with SF-539 CNS, -14.1% (active); in the test with UACC-257 melanoma, 64.4%. Also, the growth in the test on M14 melanoma is 13.5%.

Regarding `CCN(CC)N=Nc1nn(C(=O)Nc2ccc(Cc3ccccc3)cc2)c2ccc(Cl)cc12`, the growth with NCI-H23 lung was 90.4%; with NCI-H226 lung, 84%; with NCI-H322M lung it was 82.5%; with HOP-62 NSCLC, 86.9%; with NCI-H460 lung, 25.7%; with HOP-92 NSCLC, 102%. Also, the growth with NCI-H522 lung was 67.3%; in the test on A549/ATCC NSCLC, 67.7%; in the test with 786-0 renal it was 59.5%; in the test with DU-145 prostate, 70.5%; in the test on K-562 leukemia it was 22.3%; in the test on MALME-3M melanoma, 139%. In addition, the growth in the test on MDA-MB-231 breast is 102%; with RXF 393 renal, 116%; in the test on SF-268 CNS it was 76%; with SF-295 CNS it was 8.57% (active); with SF-539 CNS, 77.7%; in the test on UACC-257 melanoma, 55.5%. Also, the growth in the test with M14 melanoma is 22%.

As for `C=C1c2c(C)nn(-c3ccc(O)cc3)c2N(C)C23C[C@@H]1C1(C)c4c(C)nn(-c5ccc(O)cc5)c4N(C)C(C)(C[C@H]12)C3` (some centres not stated), the growth with NCI-H23 lung is 50.4%; in the test with NCI-H226 lung, 11.8%; in the test on NCI-H322M lung it was 59.4%; in the test on HOP-62 NSCLC, 37%; in the test on NCI-H460 lung, 20.1%; with HOP-92 NSCLC, 7.18% (active). The growth is 20.7% in the test with NCI-H522 lung; 31.3% with A549/ATCC NSCLC; 34.3% in the test with 786-0 renal; 45% in the test on DU-145 prostate; 18.1% in the test with K-562 leukemia; 58.7% in the test on MALME-3M melanoma. In addition, the growth in the test on MDA-MB-231 breast was 14.8%; in the test with RXF 393 renal it was 19.9%; in the test with SF-268 CNS, 48%; in the test on SF-295 CNS, 26.9%; in the test on SF-539 CNS, 23.7%; in the test with UACC-257 melanoma it was 29.1%. Moreover, the growth in the test on M14 melanoma was 15.5%.

Turning to `N=C(N)c1ccc(-c2ccc(/C=C/c3ccccc3)s2)cc1`, the growth with NCI-H23 lung is 55.2%; in the test on NCI-H226 lung it was 84.7%; in the test on NCI-H322M lung, 1% (active); in the test on HOP-62 NSCLC it was 33.3%; with NCI-H460 lung, -60.1% (active); in the test with HOP-92 NSCLC it was 34.7%. Also, the growth is 20% with NCI-H522 lung; 12.7% in the test on A549/ATCC NSCLC; -38.3% (active) in the test on 786-0 renal; 1.59% (active) in the test on DU-145 prostate; -27.7% (active) in the test with K-562 leukemia; 61.2% in the test on MALME-3M melanoma. Moreover, the growth is -51.5% (active) in the test with MDA-MB-231 breast; 39.2% in the test with RXF 393 renal; 60.7% with SF-268 CNS; -61.7% (active) with SF-295 CNS; 17.2% in the test with SF-539 CNS; 105% in the test on UACC-257 melanoma. Further, in the test with M14 melanoma, the growth was 31.8%.

`CCN(CC)CCCC(C)NCc1ccccc1` (configuration not stated): the growth in the test on NCI-H23 lung was 101%; in the test with NCI-H226 lung, 109%; in the test on NCI-H322M lung, 88.1%; in the test on HOP-62 NSCLC, 108%; in the test with NCI-H460 lung, 106%; in the test on HOP-92 NSCLC, 85.1%. Moreover, the growth with NCI-H522 lung is 73.3%; in the test on A549/ATCC NSCLC, 99.5%; with 786-0 renal, 89.8%; in the test with DU-145 prostate, 97.8%; in the test with K-562 leukemia it was 118%; in the test with MALME-3M melanoma, 91.1%. For the same compound, the growth in the test with MDA-MB-231 breast is 105%; in the test on RXF 393 renal, 135%; in the test on SF-268 CNS, 100%; in the test with SF-295 CNS, 101%; with SF-539 CNS, 102%; in the test with UACC-257 melanoma it was 102%. Besides, the growth in the test with M14 melanoma is 91.4%.

`CN1CCN(c2ccc3nc(/N=C/c4ccc5sc(-c6ccc([N+](=O)[O-])cc6)nc5c4)sc3c2)CC1`: the growth in the test with NCI-H23 lung is 99.4%; in the test on NCI-H226 lung it was 97.9%; in the test on NCI-H322M lung it was 105%; in the test on HOP-62 NSCLC it was 120%; in the test on NCI-H460 lung, 103%; in the test on HOP-92 NSCLC it was 111%. For the same compound, the growth is 95% in the test with NCI-H522 lung; 98.6% in the test on A549/ATCC NSCLC; 101% in the test on 786-0 renal; 106% in the test with DU-145 prostate; 90.6% in the test on K-562 leukemia; 96.7% with MALME-3M melanoma. Further, the growth was 112% with MDA-MB-231 breast; 129% in the test on RXF 393 renal; 111% in the test on SF-268 CNS; 96% in the test with SF-295 CNS; 93.4% with SF-539 CNS; 101% in the test on UACC-257 melanoma. Moreover, the growth in the test on M14 melanoma is 104%.

In the case of `Cc1cc(N2CCCCC2)nc(N(CCNc2ccnc3cc(Cl)ccc23)Cc2ccccn2)n1`, the growth in the test on NCI-H23 lung is 53.7%; in the test on NCI-H226 lung it was 63.5%; in the test with NCI-H322M lung it was 68.8%; in the test with HOP-62 NSCLC, 55.6%; with NCI-H460 lung, 41.5%; with HOP-92 NSCLC, 30.6%. Besides, the growth with NCI-H522 lung was 56.3%; in the test on A549/ATCC NSCLC, 53.9%; in the test with 786-0 renal, 45.3%; with DU-145 prostate, 61.9%; in the test on K-562 leukemia, 7.83% (active); in the test with MALME-3M melanoma it was 74.1%. Moreover, the growth in the test with MDA-MB-231 breast is 49.6%; with RXF 393 renal, 30.7%; in the test with SF-268 CNS, 71.8%; with SF-295 CNS, 21.5%; in the test on SF-539 CNS, 39.2%; in the test with UACC-257 melanoma, 66.9%. The growth in the test with M14 melanoma is 45%.

For the origin of these results see PubChem BioAssay (NCI).
